The results in this text go back to PubChem BioAssay (Tox21).

SMILES strings stand for the structures. “And” between values parts separate entries of the source, which are not always exact repeats. Equal entries are not always repeated. Records with an inconclusive call do not appear. Entries that show only a call come without a potency. Some compounds were tested as several samples or in several runs, with calls that do not always agree. The source made the active and inactive calls. The call rests on the fitted dose curve; in most records, active means well fitted cell-killing curve with a large enough effect in the repeat runs; inconclusive means weak or mixed curves; inactive means no such curve, though single readings can be large or run the other way.
Potency means the concentration at half of the fitted maximal effect.

The test in a line: qHTS assay for identifying genotoxic compounds that show differential cytotoxicity against isogenic chicken DT40 cell lines with known DNA damage response pathways - Rad54/Ku70 mutant cell line (AID 743015). Further: nearly all actives have a fitted effect of over 60% in size. The following applies: DT40 Rad54/Ku70 mutant viability, CellTiter-Glo, 40 h; series mostly up to 66.8 µM. The source says: National Center for Advancing Translational Sciences [NCATS]
NIH Chemical Genomics Center [NCGC]
U.S. Environmental Protection Agency [EPA]
National Institutes of Environmental Health Sciences [NIEHS]
National Toxicology Program [NTP]
U.S. Food and Drug Administration [FDA]
DNA repair pathways play a critical role in cellular homeostasis by repairing DNA damage induced by endogenous processes and xenobiotics. Isogenic chicken DT40 cell lines deficient in different DNA repair pathways can be used to identify genotoxic compounds and aid in characterizing the nature of the DNA damage induced. Two DNA repair-deficient cell lines with disrupted genes, Rad54/Ku70 or Rev3, were used to screen the Tox21 10K compound library. Possible genotoxicity was based on the presence of a significant increase in cytotoxicity in one or more of the DNA repair-deficient cell lines compared to that observed in the parental DNA repair-proficient cell line. CellTiter Glo viability assay (Promega, Madison, WI) was used to measure cell viability in these cells after compound treatment. This assay includes the data from the Rad54/Ku70 mutant cell line.
Tox21 Assay Protocol Summary:
300 DT40 mutant cells in 5 uL/well were dispensed into white, solid-bottom 1536-well plates using a Multidrop Combi (ThermoFisher Scientific, Waltham, MA) dispenser. After the assay plates were incubated at 37 C/5% CO2 for approximately 0.5 hour, 23 nL of compounds dissolved in DMSO, positive controls or DMSO only was transferred into the assay plate by a pintool work station (Kalypsys, San Diego, CA). The assay plates were incubated at 37 C/5% CO2 for 40 hours. After 5 uL per well of CellTiter-Glo reagent was added into each well of the assay plates, the plates were incubated for 30 min at room temperature and the luminescence intensity of the plates was measured using a ViewLux (PerkinElmer, Shelton, CT) plate reader.
For orientation: Quantitative high-throughput screening tests each substance at several concentrations.
For `CNc1cnn(-c2cccc(C(F)(F)F)c2)c(=O)c1Cl`, the Potency result was “inactive”.
To `Sc1ccccc1` belongs “inactive”; to `CN(C)C(=O)C(c1ccccc1)c1ccccc1`, “inactive”; to `O=C(O)c1cc(Oc2ccc(C(F)(F)F)cc2Cl)ccc1[N+](=O)[O-]`, “inactive”.
Consider `COC(=O)Nc1cccc(OC(=O)Nc2cccc(C)c2)c1`, for which the Potency result is “inactive”.
In the case of `CC(C)(C)C(=O)CCl`, the Potency result was “inactive”.
In the case of `O=C/C=C/c1ccccc1`, the Potency entry is “inactive”.
For `CC(=O)C1CCOC1=O` (stereo not given), the Potency entry was “inactive”.
`C[C@H]1C(=O)O[C@@H]2CCN3CC=C(COC(=O)[C@](C)(O)[C@]1(C)O)[C@H]23`: the Potency result was “inactive and 38.6 µM (active)”.
In the case of `CC(C)c1cccc(C(C)C)c1O`, the Potency result was “inactive”.
Consider `Cc1ccc(N=C=O)cc1N=C=O`, for which the Potency is 62.7 µM (active) and inactive.
In the case of `Cc1cccc(C)c1NC(=O)CN1CCCC1=O`, the Potency result was “inactive”.
As to `C=CC(=O)OCCCCCC(C)C`, the Potency entry is “inactive”.
With `Cc1cc(Cl)ccc1OC(C)C(=O)O` (stereo not given) the entry was “inactive”; with `COP(=S)(OC)SCN1C(=O)c2ccccc2C1=O`, “inactive”; with `CCNc1nc(Cl)nc(NC(C)C)n1`, “inactive”.
In the case of `CNC(=O)O/N=C/C(C)(C)SC`, the Potency result is “inactive”.
Turning to `Cc1cccc(C)c1N`, the Potency entry is “inactive”.
To `Nc1cccc(Cl)c1` belongs “inactive”.
To `ClC(Cl)c1ccccc1` belongs “inactive”; to `Cc1cccc(N)c1C`, “inactive”; to `O=P1(NCCCl)OCCCN1CCCl` (stereo not given), “inactive”.
To `FC(F)(F)c1ccc(Cl)cc1` belongs “inactive”; to `N#Cc1cccc(C#N)c1`, “inactive”; to `CNCC(O)c1ccc(O)cc1` (stereo not given), “inactive”.
As to `O=[N+]([O-])c1ccc(Cl)cc1`, the Potency entry was “inactive”.
For the molecule `O=S(=O)(O)OOS(=O)(=O)O`, the Potency result is “inactive”.
For the molecule `CCOP(=S)(OCC)Oc1cc(C)nc(C(C)C)n1`, the Potency result was “inactive and 30.6 µM (active)”.
To `Oc1c(Br)cc(Br)cc1Br` belongs “inactive”.
For the molecule `COP(=S)(OC)Oc1ccc(SC)c(C)c1`, the Potency entry was “inactive and 61.1 µM (active)”.
With `CNC(=O)O/N=C(\SC)C(=O)N(C)C`, the Potency is 54.4 µM (active).
With `CN1C(=O)CCS(=O)(=O)C1c1ccc(Cl)cc1` (stereo not given) the entry was “inactive”; with `O=C(O)CCCc1ccc(N(CCCl)CCCl)cc1`, 3.86 µM (active).
Take `O=[N+]([O-])c1cc([As](=O)(O)O)ccc1O`: the Potency entry is “inactive”.
To `OCc1ccco1` belongs “inactive”; to `Cc1cc(O)ccc1Cl`, “inactive”.
To `Nc1ccc([As](=O)(O)O)cc1` belongs “inactive and 13.3 µM (active)”; to `OCCCCO`, “inactive”.
Take `O=C(O)C(Br)Br`: the Potency entry is “inactive”.
With `CSc1nnc(C(C)(C)C)c(=O)n1N` the entry was “inactive”.
